Bioassay records (PubChem BioAssay)
This is a sample that favours compounds with a hit; in the whole collection about 3.5% have one here.
MITF primary: human MITF inhibition, primary screen. AlphaScreen MITF homodimerization, bead proximity signal. 650,000 compounds, 0.91% hits. inhibition, % at 2.6 µM. O75030. AID 1259374; in the data active = inhibition above about 50%;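 also: 0% = vehicle wells with protein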
Target sequence (O75030 whole entry, looked up): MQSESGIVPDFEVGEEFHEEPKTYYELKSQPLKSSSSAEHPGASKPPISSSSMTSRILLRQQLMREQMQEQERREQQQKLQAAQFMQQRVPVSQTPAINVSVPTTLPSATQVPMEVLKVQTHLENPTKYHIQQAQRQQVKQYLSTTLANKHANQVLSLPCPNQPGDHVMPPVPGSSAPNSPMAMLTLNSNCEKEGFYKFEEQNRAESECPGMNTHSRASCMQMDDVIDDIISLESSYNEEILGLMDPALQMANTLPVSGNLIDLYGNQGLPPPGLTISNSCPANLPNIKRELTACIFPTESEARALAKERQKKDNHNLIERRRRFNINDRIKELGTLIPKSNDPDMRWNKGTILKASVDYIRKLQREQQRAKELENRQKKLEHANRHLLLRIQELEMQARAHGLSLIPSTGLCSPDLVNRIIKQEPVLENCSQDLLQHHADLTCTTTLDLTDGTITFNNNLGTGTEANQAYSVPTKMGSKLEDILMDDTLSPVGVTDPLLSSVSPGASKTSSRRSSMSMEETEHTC
TEAD-YAP block: TEAD-YAP interaction inhibition; 640,000 compounds, 1.4% hits; AID 1259422; inhibition, % at 9.12 µM; HEK-TIYL cells, TEAD-Gal4/YAP UAS-luciferase luminescence; in the data active = inhibition above about 32%;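 also: 0% = median of test compound wells and 100% = reference inhibitor wells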
GPR151 activ: human GPR151 activation; Q8TDV0; PathHunter beta-arrestin GPR151 cells, luminescence; activation, % at 11.2 µM; 650,000 compounds, 1% hits; AID 1508602; in the data active = activation above about 4.9%;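 also: 0% = median of compound wells and 100% = cells with positive control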
FBW7 activator: human FBW7 E3 ligase activation, primary screen. AlphaScreen FBW7–phospho-cyclin E peptide binding, activator screen. normalized activity (activation), % at 26.1 µM. 650,000 compounds, 0.13% hits; in the data active = normalized activity above about 1.9%;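 also: purified mutant Fbw7 with reduced substrate affinity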
The depositor's hits bear a star.

SMILES	MITF primary	TEAD-YAP block	GPR151 activ	FBW7 activator
Clc1cccc(-n2ncc3c(NCCCn4ccnc4)ncnc32)c1	-4	56*	-2	0
Cc1onc(-c2ccccc2)c1C1=N/C(=C\c2cccc(Br)c2)C(=O)O1	9	1	-1	2.2*
COc1cccc(NC(=O)Cn2cc(C(=O)c3ccccc3)c(=O)c3cc(Cl)ccc32)c1	1	-2	0	0
OCCNc1nc(-c2csc3ccccc23)nc2c1ncn2-c1ccsc1	7	44*	0	0
CC(C)(C)c1ccc(C2C(C#N)=C(N)N(c3cccc([N+](=O)[O-])c3)C3=C2C(=O)CCC3)s1 (configuration not stated)	-3	3	0	0
COc1ccc(NS(=O)(=O)c2ccc3ccccc3c2)c2ncccc12	30	26	-1	0
CC(C)c1ccc(C2NN=C(c3ccccc3)S2)cc1 (configuration not stated)	-6	70*	-7	1
Cc1ccc(C(=O)Nc2noc3ccccc23)cc1	5	76*	-5	0
CC1=NOC(=O)/C1=C/c1ccc(-c2ccc(C(=O)O)cc2)o1	57*	7	0	0
COc1ccc(-c2nc(NCCCN3CCCC3=O)c3ncn(-c4ccsc4)c3n2)cc1	-18	58*	-1	0
COc1cccc(C(=O)Nc2ccc(N3CCN(C(=O)C(C)C)CC3)cc2)c1	-7	46*	1	0
Nc1ccc(/C=C/c2nc3ccccc3o2)cc1	12	45*	-4	0
O=C(NCCCN1CCOCC1)c1ccc2nc(-c3ccco3)c(-c3ccco3)nc2c1	14	3	0	-1
CCOc1ccc(S(=O)(=O)NCc2ccccc2)c2ccccc12	-4	5	-1	0
NC(=O)CSc1nc2ncnc(N)c2[nH]1	18	-4	1	0
O=C1c2ccccc2C(=O)c2c1ccc(C(=O)OCC(=O)N1CCOCC1)c2[N+](=O)[O-]	58*	2	-1	0
CCc1ccc(C2=CC(c3cc(OC)c(OC)c(OC)c3)n3nnnc3N2)cc1 (configuration not stated)	6	56*	1	0
CN1C/C(=C/c2cccnc2)C(=O)/C(=C/c2cccnc2)C1	-4	74*	0	0
COC1=C(OC)C(=O)C(C/C=C(\C)CC/C=C(\C)CC/C=C(\C)CC/C=C(/C)CC/C=C(\C)CC/C=C(\C)CC/C=C(\C)CC/C=C(\C)CC/C=C(\C)CCC=C(C)C)=C(C)C1=O	11	1	1	1
Cc1ccccc1-n1nc2c(c1NC(=O)c1cc([N+](=O)[O-])ccc1Cl)CSC2	11	74*	0	0
Cc1cc(N(CC(=O)Nc2cccc(F)c2)S(C)(=O)=O)ccc1Br	14	-5	-1	0
O=C(c1cccc(F)c1)N1CCN(Cc2cccc(Br)c2)CC1	50	11	0	0
O=C(Cn1c2ccccc2c(=O)c2ccccc21)Nc1nc2ccccc2s1	0	12	0	0
O=C(CCl)N1CCc2ccccc2C1	10	12	1	0
COc1ccc(-n2c(=S)[nH]c3cc(C(=O)Nc4cccc(C)c4)ccc3c2=O)c(OC)c1	8	48*	2	0
SMILES	MITF primary	TEAD-YAP block	GPR151 activ	FBW7 activator
CN(C1=C(N2CCOCC2)C(=O)c2ccccc2C1=O)c1ccccc1	51*	14	1	-1
CCCC(=O)NC(c1ccc(F)cc1)c1ccc2cccnc2c1O (configuration not stated)	31	86*	-1	-1
Cc1nnc2c(Nc3ccc(Br)cc3)nc3ccccc3n12	-8	1	2	0
Cc1ccc(/C=C2/SC(=S)N(CCS(=O)(=O)O)C2=O)o1	56*	6	1	-1
c1ccc(-c2cnn3c(NCc4cccs4)ccnc23)cc1	12	-48	0	0
OCCNc1nc(Nc2ccccn2)nc2c1ncn2-c1ccsc1	-5	69*	1	0
CC1CN(C(=O)CCC(=O)NC2CCCC2)c2cc(Cl)ccc2O1 (configuration not stated)	-3	-4	0	0
COc1ccc(C)cc1N(CC(=O)Nc1ccccc1F)S(C)(=O)=O	2	8	-1	0
O=C(N/N=C/c1ccccc1O)c1n[nH]c2c1CCC2	18	33*	-1	-1
COc1cc(NC(=O)c2sc3nc(N)c(C#N)c(-c4ccc(OC)c(OC)c4)c3c2N)c(OC)cc1Cl	15	-9	-2	0
Nc1ccc(S(=O)(=O)N2CCC(C(=O)O)CC2)cc1	0	2	0	0
